The campaign covered roughly 340,000 compounds. About 170 (0.05%) were called active. Another 26% or so got no clear call; they are omitted. The full list was thinned out, with actives kept by preference. Unmarked numbers belong to inactive results. The call rests on the fitted dose curve; in most records, active means well fitted inhibition curve with a large enough effect in the signal ratio, with a control signal flat (not every such curve was filed as active); inconclusive means small, poorly fitted or top-dose-only effect, or effect the other way, or a change in a side signal; inactive means flat fitted curve, though single readings scatter; the % refers to the signal ratio.
test: qHTS Assay to Find Inhibitors of Chronic Active B-Cell Receptor Signaling; conditions: ABC-DLBCL IkBa-CBG/CBR reporter, luminescence ratio, 4 h; series mostly up to 46.1 µM; activity change, negative = inhibition: at the top concentration
Excerpt: NIH Molecular Libraries Probe Production Network [MLPCN] NIH Chemical Genomics Center [NCGC] MLPCN Grant: 1 R03 DA031086-01A1 PI Name: Dr. R. Eric Davis NCGC Assay Overview: Diffuse large B-cell lymphoma (DLBCL) is the most common category of non-Hodgkin lymphoma, with ~20,000 new cases per year in the United States. DLBCL should be regarded as a collection of different neoplasms. Microarray gene expression analysis has defined two principal types of DLBCL, named for their similarity to normal B cell stages or activation states: a germinal center B-cell (GCB) type, and an activated B-cell (ABC) type. In ABC-DLBCL, a constitutive high-level activity of the NF-kappaB family of transcription factors has been observed (1) and NF-kappaB target genes are more highly expressed in ABC primary tumors than in GCB tumors. Functional studies have shown a constitutive high-level activity of the IkappaB (inhibitor of kappa-B) kinase (IKK) complex. […] Further analysis of DLBCL primary tumors for NF-kappaB target gene expression imply that although CARD11 is required for constitutive IKK activity in all ABC-DLBCL lines, mutations in CARD11 may be the root cause of IKK activation only in lines or tumors with such mutations. In other words, CARD11 mutations may explain NF-kappaB activation in only 10% of ABC-DLBCL cases. […] This process has been termed 'chronic active BCR signaling' (CABS). The goal of this screen is to find small-molecule inhibitors of the CABS pathway found in ABC-DLBCL lines using a cell-based assay that measures IkappaBalpa stability, which has already been extensively validated in the OCI-Ly3 line (PubChem AID:445; REF: 4). […] The assay uses green (CBG68) and red (CBR) emitting beetle luciferases [Chroma-GloTM developed by Promega Corp.] where the green luciferase is fused to IkappaBalpha and the red luciferase is present in its native state. Both luciferase genes are stably present in the TMD8 human ABC DLBCL cell line, but their expression is under the control of tetracycline-inducible promoters. Following the addition of doxycycline to induce expression of the luciferases, the green luminescence in control cultures rises only slowly because the CBG fusion partner IkappaBalpha is targeted by IKK activity for rapid degradation. In contrast, green luminescence rises rapidly in the presence of proteasome inhibitors or IKK inhibitors. The rise in red luminescence of CBR is not affected by proteasome or IKK inhibitors, and serves as normalization for cell number and nonspecific effects. Compounds were screened as a concentration-titration series that ranged from 46 uM to 3 nM.
NCGC Assay Protocol Summary: Cells were seeded in 1536-well plates at 5000 cells/4uL in IMDM medium containing 0.5% FBS, w/o phenol red, 1% penicillin/streptomycin. Then, 23 nL of compounds or DMSO were delivered to each well using a pin tool. One uL 20ng/ml doxycycline was then dispensed into white solid 1536-well plates and the plates were incubated at 37C/5% C02 in a cell incubator for 4 hrs. Then 4 uL luminescent substrate mix (in-house prepared: 150 mM Tris-Cl, pH 7.6, 3 mM MgCl2, 1% Triton X-100, 5 mM DTT, 0.2 mM CoA, 0.15 mM ATP, 5 mM D-luciferin, final concentrations) was added to each well. The plate was incubated at r.t. for 10-15 min. The plates were measured on a ViewLux plate reader for green luminescence (540/20 nm filter) and red luminescence (618/8 nm filter). The green and red luminescent signals were corrected for red and green luminescence filter overlap using previously determined filter calibration constants (determined using the procedure outlined in the Promega Technical Manual; REF 4). The %Activity was determined from the ratio of corrected green/red luminescent values. MG132 were used as control. […] Red luminescent %Activity was normalized to the difference between red luminesence in basal cells (0%Activity) and zero luminescence (-100% Activity). […]

SMILES | activity change, negative = inhibition [%]
COc1ccc(C(CNC(=O)c2ccc(NS(=O)(=O)c3ccc(F)c(C)c3)cc2)N(C)C)cc1 (centres undefined) | -5.47
COc1cc(C(=O)NCc2ccncc2)cc(Br)c1OCc1ccccc1 | 5.05
Cc1cccc(C)c1NC(=O)COC(=O)c1c(C)nn(-c2ccccc2)c1C | -0.466
CCN(CC)S(=O)(=O)c1ccc(N2CCN(C)CC2)c(NC(=O)Nc2ccccc2F)c1 | 4.9
COCCCNC(=O)CC1C[C@H](C(=O)N2CCCCC2)[C@@]2(CCc3ccccc3)c3[nH]c4ccccc4c3CCN2C1=O (some centres undefined) | -1.58
O=C(NCCC1CCCCN1S(=O)(=O)c1ccc(Cl)cc1)C(=O)NCc1ccco1 (centres undefined) | 10.6
Cc1ccc(S(=O)(=O)N2CCN(C(=O)Cn3c(=O)cnc4ccccc43)CC2)c(C)c1 | -0.195
COc1ccccc1-c1sc2ccccc2c1C#CC1(O)CCCCC1 | 7
O=C(COC(=O)c1c(Cl)cccc1Cl)Nc1cccc(S(=O)(=O)NC2=NCCCCC2)c1 | -10.1
CC1CCN(c2ccc(-c3ccc(NC(=O)c4ccco4)cc3)nn2)CC1 | 9.68
Cn1c(CC(=O)NNC(=O)c2ccccc2F)nc2ccccc21 | -10.5
CC(C)(C)OC(=O)C[C@@H]1C/C=C\C[C@@H](CC(=O)N[C@H](CO)Cc2ccccc2)C(=O)NC[C@@H](c2ccccc2)OC1=O | 1.85
Cc1ccc(CC(=O)Nc2ccc(S(=O)(=O)N3CCOCC3)cc2)cc1C | -2.28
Cc1ccc(NC(=O)c2cccc(S(=O)(=O)N3CCCc4ccccc43)c2)nc1 | 12.1
CC(C)(C)OC(=O)C[C@@H]1C/C=C\C[C@@H](CC(=O)N(CCO)Cc2ccccc2)C(=O)N[C@H](Cc2ccccc2)COC1=O | 0.431
COc1ccc(CNC(=O)CCn2cccc2)cc1 | 14.4
O=C(NC1CCCCCC1)C1CCN(C(=O)c2ccc(Cl)cc2)CC1 | 1.11
Cc1cc(C)cc(OCC(=O)Nc2ccc(N3CCOCC3)cc2N2CCOCC2)c1 | -5.71
COc1ccc(CN2C(CC(=O)Nc3cccnc3)c3ccc(C(F)(F)F)cc3S2(=O)=O)cc1 (centres undefined) | -7.67
O=C1NC(Cc2ccc(O)cc2)c2nc3ccc(Cl)cc3c(=O)n2-c2ccccc21 (centres undefined) | -3.14
C=CC[C@H](CC(=O)NCCO)C(=O)N[C@@H](COC(=O)[C@@H](CC=C)Cc1ccc(F)cc1)Cc1c[nH]c2ccccc12 | -0.684
CN1C(=O)[C@H]2[C@@H](/C=C/c3ccccc3)N3C(=O)CN(Cc4ccc(-c5ccccc5)cc4)C(=O)[C@@]3(C)[C@H]2C1=O | 1.78

SMILES | activity change, negative = inhibition [%]
CC(C)n1ncc2c(C(=O)Nc3ccc(CC#N)cc3)cc(C3CC3)nc21 | -0.329
COc1ccc(-c2csc3ncnc(N4CCN(S(=O)(=O)c5cccc(F)c5)CC4)c23)cc1 | -14.3
COc1ccc(N2CCN(C(CNS(=O)(=O)c3ccc(C)cc3)c3ccccc3)CC2)cc1 (centres undefined) | 4.46
COC1=C(N2CCOCC2)C(=O)c2ccccc2C1=O | 0.0293
O=C(Nc1cc(S(=O)(=O)Nc2ccc(Cl)cc2)ccc1O)c1ccc(F)cc1F | 0.136
Cc1c(O)c(C)c2c(c1O)C(=O)C[C@@H](c1ccccc1)O2 | 12.1
CC1CCC(CN2CCN=C2N(C)C)CC1 (centres undefined) | -3.3
CN(C(=O)c1cccc(NC(=O)C2CCN(C(=O)OC(C)(C)C)CC2)c1)C1CCC1 | -17.4
CC(C)(C)OC(=O)C[C@@H]1C/C=C\C[C@@H](CC(=O)N[C@H](CO)Cc2ccccc2)C(=O)NCCOC1=O | -1.38
COc1ccc(-c2noc(CCC(=O)N3CCN(c4cccc(C)c4)CC3)n2)cc1 | -0.0829
CCC(CC)COC(=O)C1=C(C)NC(=O)NC1c1ccc([N+](=O)[O-])cc1 (centres undefined) | -8.44
N#Cc1cccc(NC(=O)C2CCCN(C(=O)c3ccc(Cl)cc3)C2)c1 (centres undefined) | -7.04
CCCN(CC(=O)NC(=O)NC1CCCCC1)CC(=O)Nc1cc(Cl)ccc1Cl | 0.641
CC(=O)c1ccc(OCCCC(=O)Nc2ccc(C)c(S(=O)(=O)N3CCOCC3)c2)cc1 | -3.66
CSCc1nnc(NC(=O)c2ccc(S(=O)(=O)N3CCCCC3C)cc2)o1 (centres undefined) | 3.95
CC(C)(C)OC(=O)C[C@@H]1C/C=C\C[C@@H](CC(=O)N[C@@H](CO)Cc2ccccc2)C(=O)N2CCC[C@H]2COC1=O | -1.12
CSCCC1NC(=O)N(CC(=O)Nc2cccc(S(=O)(=O)N3CCCCCC3)c2)C1=O (centres undefined) | -1.39
COc1ccc(NS(=O)(=O)c2ccc3oc(SCC(N)=O)nc3c2)cc1 | -8.77
Cn1c2cc(B(O)O)sc2c2cnn(Cc3ccccc3F)c(=O)c21 | 25.8
CC(C)(C)OC(=O)Nc1ccc([C@@H](NC(=O)OC(C)(C)C)C(=O)OC(C)(C)C)cc1 | -1.99
COc1ccc(/C=C(\C#N)C(=O)NCCCn2ccnc2)cc1 | 0.0871
CC(C)c1ccc(S(=O)(=O)N2CCN(C(C)C(=O)NC3CCCC3)CC2)cc1 (centres undefined) | 3.72
